Results on 23 compounds are retold here after PubChem BioAssay (Tox21).

Results filed as inconclusive are left out. A structure can be active in one record and inactive in another. Activity calls are given as the source filed them. Calls come from the whole dose curve.
% is set by controls: 0 for no effect and ±100 for the full control effect; potency is the fitted concentration of half-maximal effect.

Sequence of Acetylcholinesterase (Homo sapiens) (P22303 whole entry, looked up): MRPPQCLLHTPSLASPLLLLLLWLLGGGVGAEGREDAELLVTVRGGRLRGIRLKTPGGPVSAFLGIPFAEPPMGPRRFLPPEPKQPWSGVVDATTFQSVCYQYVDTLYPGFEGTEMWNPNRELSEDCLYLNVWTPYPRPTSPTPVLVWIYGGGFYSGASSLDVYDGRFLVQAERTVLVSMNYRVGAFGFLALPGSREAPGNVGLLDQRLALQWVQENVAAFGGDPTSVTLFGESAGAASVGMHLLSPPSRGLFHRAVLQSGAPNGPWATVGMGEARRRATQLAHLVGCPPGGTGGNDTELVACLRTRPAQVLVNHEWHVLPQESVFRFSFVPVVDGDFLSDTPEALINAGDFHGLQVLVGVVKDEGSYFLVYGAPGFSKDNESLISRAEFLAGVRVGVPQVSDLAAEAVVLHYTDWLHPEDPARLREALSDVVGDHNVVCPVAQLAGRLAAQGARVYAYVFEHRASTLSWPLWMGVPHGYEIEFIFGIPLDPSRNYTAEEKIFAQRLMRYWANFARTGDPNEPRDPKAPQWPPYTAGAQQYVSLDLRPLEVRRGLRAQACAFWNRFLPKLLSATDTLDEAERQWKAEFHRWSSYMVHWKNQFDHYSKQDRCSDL

This test concerns the target Acetylcholinesterase (Homo sapiens) (UniProt P22303). In words: Acetylcholinesterase (AChE) small molecule antagonists: colormetric cell-based qHTS assay (AID 1347395). Note: nearly all actives have a fitted effect of over 30% in size. Conditions: SH-SY5Y cells AChE activity, colorimetric (Ellman); series mostly up to 115 µM; activity, negative = inhibition: at the top concentration. Put shortly: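 After overnight attachment at 37 C, SH-SY5Y cells get 30 min compound exposure; detection cocktail (acetylthiocholine, DTNB) then incubates 90 min at 37 C, and absorbance reflects AChE-generated thiocholine.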
Take `O=C1CCCC1`: the Potency result was “inactive”.
Turning to `Cc1nc(C2CCCCC2)c(-c2ccc(S(N)(=O)=O)c(F)c2)o1`, the “activity, negative = inhibition” value is -0.729% [at 52.9 µM] (inactive).
Same read-out and setting: to `CN(C)C(=O)CNC(=O)Cc1ccccc1` belongs 0.0033% [at 52.9 µM] (inactive).
As to `NS(=O)(=O)O`, the Potency result was “inactive”.
Same read-out and setting: to `CCCCCCC(C)(C)S` belongs “inactive”.
Turning to `CC(C)NCC(O)COc1ccc(COCCOC(C)C)cc1` (stereo not drawn), the “activity, negative = inhibition” value was -0.853% [at 52.9 µM] (inactive).
The same measure, in the same setting: to `COC(c1ccccc1)(c1ccccc1)[C@H](Oc1nc(C)cc(C)n1)C(=O)O` belongs 0.673% [at 52.9 µM] (inactive).
With `CCCCCCCO`, the Potency entry was “inactive”.
On to `CNC(=O)NC`, for which the “activity, negative = inhibition” value was 0.513% (inactive).
As to `CC1(C)O[C@@H]2C[C@H]3[C@@H]4C[C@H](F)C5=CC(=O)C=C[C@]5(C)[C@@]4(F)[C@@H](O)C[C@]3(C)[C@]2(C(=O)CO)O1`, the Potency entry is “inactive”.
Same read-out and setting: to `NC(=O)N/N=C/c1ccc([N+](=O)[O-])o1` belongs “inactive”.
Regarding `C[C@H](CCC(=O)O)[C@H]1CC[C@H]2[C@@H]3[C@H](O)C[C@@H]4C[C@H](O)CC[C@]4(C)[C@H]3CC[C@]12C`, the “activity, negative = inhibition” value is -1.36% (inactive).
On the same count and under the same terms, to `CCCCCCCCNC` belongs 0.101% (inactive).
`OCCc1ccccc1`: the Potency result is “inactive”.
Turning to `CC(=O)CC(=O)Nc1ccccc1`, the Potency entry is “inactive”.
The same measure, in the same setting: to `OCc1ccccc1` belongs 39.4 µM (active) and inactive.
As to `O[C@@H]1CO[C@H]2[C@@H]1OC[C@@H]2O`, the “activity, negative = inhibition” value is 1.5% [at 52.9 µM] (inactive).
In the case of `OCCN1C[C@H](O)[C@@H](O)[C@H](O)[C@H]1CO`, the “activity, negative = inhibition” value was -0.0881% [at 52.9 µM] (inactive).
As for `NNS(=O)(=O)c1ccc(Oc2ccc(S(=O)(=O)NN)cc2)cc1`, the “activity, negative = inhibition” value is 7.47% (inactive).
For `Cc1ccc(C=O)cc1`, the “activity, negative = inhibition” value is 4.29% [at 52.9 µM] (inactive).
As for `CCCC[O][Al]([O]CCCC)[O]CCCC`, the “activity, negative = inhibition” value was 2.93% (inactive).
With `CN1Cc2c(N)cccc2C(c2ccccc2)C1` (stereo not drawn), the Potency entry was “inactive”.
In the case of `Oc1cc(O)c2c(c1)O[C@H](c1ccc(O)c(O)c1)[C@H](O)C2`, the “activity, negative = inhibition” value was -8.38% [at 52.9 µM] (inactive).
